Screening data deposited in PubChem BioAssay by Center for Chemical Genomics, University of Michigan.
Dicer inh = inhibitors of human Dicer processing of pre-microRNA; cat-ELCCA pre-miR-21 Dicer processing, chemiluminescence; hits give high values; z-score at 25 µM; 47,000 tested, 6% active; in the data active = z-score above about 3, passing the limit was not always enough;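 also: higher signal means more uncleaved substrate so more Dicer inhibition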
Of the large screens only hits and unclear results are named; the others gave an inactive call. This is one part of a sample in which hits are shown more often than they occur.

CCOC(=O)c1c(C)csc1NC(=O)CC(=O)Nc1scc(C)c1C(=O)OCC	none
Cc1ccc(N2C(=O)c3ccccc3C2C(=O)c2ccc(C)cc2O)cc1 (stereo not given)	Dicer inh 12
Cc1cc(C)c(S(=O)(=O)N2CC(C)OC(C)C2)c(C)c1 (stereo not given)	none
Cc1cc(C(F)(F)F)nc2c(Cl)c(C3CC3)nn12	none
CCOc1cc(C2C(C(=O)OCc3ccc(OC)cc3)=C(C)NC3=C2C(=O)CC(C)(C)C3)ccc1O (stereo not given)	none
NS(=O)(=O)c1cc([N+](=O)[O-])c(N2CCCCC2)s1	none
O=c1oc(-c2ccc(Cl)cc2Cl)nc2ccc(I)cc12	none
c1ccc(N2CCN(c3nc4ccccc4[nH]3)CC2)nc1	Dicer inh 3.48
COc1cccc(OC)c1CN(C)C(=O)c1cnc(OCC(F)(F)F)cc1C(F)(F)F	none
O=C(CC1(O)C(=O)N(CCc2ccccc2)c2ccc(Br)cc21)c1cccs1 (stereo not given)	none
CN1C(=O)C(O)(CC(=O)c2ccc3c(c2)OCO3)c2ccccc21 (stereo not given)	none
FC(F)(F)C1=CC(c2ccc(Br)cc2)=NCCN1	Dicer inh 3.57
S=c1[nH]nc(NCCc2ccc(Cl)cc2)s1	Dicer inh 3.32
CCOC(=O)NC(=S)Nc1ccc(N2CC(C)OC(C)C2)cc1 (stereo not given)	none
COc1ccc(OCCC(=O)N/N=C/C=C/c2ccccc2)cc1	none
O=C(O)c1ccccc1N/C=C/c1nnnn1-c1ccc(F)cc1	none
CCCN1C(=O)C2(/C(=C(/O)c3ccccc3)C(=O)C(=O)N2CCCOC)c2ccccc21 (stereo not given)	Dicer inh 5.02
COc1ccccc1-c1nnc2ccc3ccccc3n12	Dicer inh 3
COC(=O)C1=C(N)Oc2cc(N(C)C)ccc2C1c1ccccc1OC (stereo not given)	Dicer inh 3.17
O=C1NCCN=C(c2ccccc2)c2ccccc21	none
O=C(O)c1coc2c1/C(=N/Nc1ccccc1)CCC2	none
COc1ccc(-c2noc(COc3ccc(Br)cc3)n2)cc1	Dicer inh 4.1
CC12CN3CC(C)(CN(C1)C3c1ccc(O)cc1O)C2=O (stereo not given)	none
COc1ccc(-c2cc(-c3ccccc3)n3ncnc3n2)cc1	none
Cc1cccc(N=Nc2c(O)ccc3ccccc23)c1	none
COC(=O)C(=Cc1ccc(-c2cc(C(F)(F)F)ccc2Cl)o1)C(=O)OC	none
O=S(=O)(NC1CCN(Cc2ccccc2)CC1)c1cc(Cl)c(Cl)cc1Cl	none
Cc1nc2c([nH]1)c(=O)n(C)c(=O)n2Cc1ccco1	none
COc1ccc(-c2noc(Cc3ccccc3)n2)cc1	none
CC(C)(C)c1ccc(OCc2nc(Nc3ccccc3Cl)cc(=O)[nH]2)cc1	none
C=CCNC(=S)N1N=C2c3ccccc3CCC2C1c1cccs1 (stereo not given)	none
O=C(O)c1ccc(S(=O)(=O)NC2CCS(=O)(=O)C2)cc1 (stereo not given)	none
Cn1c(=O)oc2cc(S(=O)(=O)NCC(=O)O)ccc21	none
CCOC(=O)C1=NOC2C(=O)N(c3ccc(F)cc3)C(=O)C12 (stereo not given)	none
Cc1ccc(OCCSc2nc3ncnc(N)c3[nH]2)c(C(C)C)c1	Dicer inh 3.6
Nc1c(C(=O)c2ccc(Cl)cc2)sc2nsc(SCCN3CCCCC3)c12	none
CC1=CC(C)C2COC(c3ccc4c(c3)OCO4)C1C2C (stereo not given)	Dicer inh 4
Cc1nn(S(=O)(=O)c2ccc(Cl)cc2)c(C)c1Cc1c(Cl)cccc1Cl	none
Cc1coc(C)c1C(=O)CC1(O)C(=O)N(CCc2ccccc2)c2ccc(Br)cc21 (stereo not given)	none
CN(C)c1ccc(/C=N/NC(=O)N/N=C/c2ccc(N(C)C)cc2)cc1	none
Cn1ncc(C(=O)O/N=C(\N)c2ccc(C(C)(C)C)cc2)c1-n1cccc1	none
COCCn1c2c(c(=O)[nH]c1=O)C(c1cccc(OC)c1)C1=C(N2)c2ccccc2C1=O (stereo not given)	none
N/C(=N\S(=O)(=O)c1cc(C(F)(F)F)cc(C(F)(F)F)c1)c1ccccc1	none
Cc1[nH]cnc1C(=O)N/N=C/c1ccncc1	none
Cc1cccc(S(=O)(=O)Nc2cccc(-c3cn4ccc(C)cc4n3)c2)c1	none
O=C(CCSc1nc(-c2ccc3c(c2)OCO3)cc(C(F)(F)F)n1)N1CCCC1	none
N#Cc1nc(COc2ccccc2Cl)oc1N1CCCC1	none
Cc1cc(C)nc(N2CCN(c3nc(C)cc(C)n3)CC2)n1	Dicer inh 4.2
NC(=O)C1=C(O)C(=O)N(C2CCCCC2)C1	none
Cc1cc(=O)oc2cc(NS(=O)(=O)c3ccc(F)cc3)ccc12	none
CC(C)(C)NC(=O)CSc1nnc(NC(=O)Cn2c(=O)oc3ccccc32)s1	none
CCc1ccc(CNCc2ccc3c(c2)OCO3)cc1	none
Cc1cc(C)n(-c2nnc3n2N=C(c2ccccc2O)CS3)n1	none
COC(=O)COc1ccc2c(=O)c(Oc3ccccc3Cl)c(C(F)(F)F)oc2c1	none
COc1ccc(C)cc1S(=O)(=O)n1ccnc1	none
CCCCOc1cc([N+](=O)[O-])c(OCCCC)cc1N1CCOCC1	none
Cn1c(-c2ccc(F)cc2)cnc1NCc1cc(Cl)ccc1O	Dicer inh 5.61
COc1nc2c(c(-c3ccc(C(F)(F)F)cc3)c1C#N)CCc1ccccc1-2	none
O=c1c(-c2ccccc2Cl)coc2c(CN3CCN(Cc4ccccc4)CC3)c(O)ccc12	none
COc1cc(C2c3c(oc4ccccc4c3=O)C(=O)N2c2nncs2)ccc1OCC(C)C (stereo not given)	none
COc1ccc2c(c1)CCc1sc(NC(=O)c3ccco3)nc1-2	Dicer inh 3.1
O=C1Sc2ccc(S(=O)(=O)Nc3ccc4oc(=O)sc4c3)c3cccc1c23	Dicer inh 10.6
COC(=O)c1ccc(S(=O)(=O)N2CCC(O)CC2)n1C	none
O=S(=O)(c1c(Cl)cc(C(F)(F)F)cc1Cl)N1CCOCC1	none
COc1ccc(CNc2ncc(-c3ccc(Br)cc3)n2C)cc1OC	none
COC(=O)C1C(=O)NC(SCc2ccccc2)=C(C#N)C1c1ccccc1Cl (stereo not given)	none
Cc1cccc(NC(c2ccc(F)cc2)c2ccc3ccc(C)nc3c2O)n1 (stereo not given)	none
Cc1cc(Cl)ccc1NC(=S)NNC(=O)c1ccccc1Cl	none
COc1ccccc1-c1n[nH]c(=S)o1	Dicer inh 3.74
Cc1ccc(-c2nnc3c4ccccc4c(C)nn23)cc1S(=O)(=O)NCc1ccccc1	none
Cc1nc(-c2ccccn2)nc(NC2CCN(c3ncc(C(F)(F)F)cc3Cl)CC2)c1Cl	none
O=C(c1cn(CCOc2ccc(Cl)cc2)c2ccccc12)C1CC1	none
CCc1ccc(CN2CCN(S(C)(=O)=O)CC2)cc1	Dicer inh 3.7
CC(C)(C)OC(=O)C(Cc1ccccc1)NC(=O)CNC(=O)OCc1ccccc1 (stereo not given)	none
N#Cc1ccc(C(=O)CSc2nnc(-c3ccco3)n2-c2ccc(OCc3ccccc3)cc2)cc1	none
OCCNc1ncnc2c1c(-c1ccccc1)c(-c1ccccc1)n2Cc1ccco1	Dicer inh 5.89
NC(=S)N/N=C/Cc1nnnn1-c1ccc(-c2ccccc2)cc1	Dicer inh 3.2
COC(=O)C1=C(C(=O)OC)SC(=C2C(=S)C(C)(C)Nc3cc(C)ccc32)S1	none
O=C1N(CN2CCCCCC2)c2ccccc2C12OCCO2	none
Cc1ccccc1-n1ncc(C(=O)O)c1C	none
COc1ccc(/C=C/c2nc(-c3ccncc3)no2)cc1OC	none
O=S(=O)(c1ccccc1)c1ccc(S(=O)(=O)N2CCCC2)s1	none
Nc1c(Cl)cc(C(=O)Nc2cc(Cl)cc(Cl)c2)cc1Cl	none
CCCc1nn2c(=O)c(NC(=O)c3ccc(C)cc3)cnc2s1	none
O=c1c2cnn(-c3ccccc3)c2ncn1/N=C/c1ccc(Cl)cc1	none
